From publication PMC4336329 (PLoS ONE, 2015)
About 14,000 (4.5%) of roughly 310,000 compounds showed an effect of 50% or more. Effects have a minus sign here. The list comes from a sample in which strong results are over-represented; it also holds similar structures and randomly drawn compounds.

Biological target: human ether-à-go-go-related gene (hERG) potassium channel (human, UniProt Q12809)
Assay: primary screen, population patch clamp on CHO cells stably expressing hERG; higher = less effect of the substance
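Also: peak tail current of the secondary pulse compared with the same well before compound.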

Chain of human ether-à-go-go-related gene (hERG) potassium channel (Q12809 whole entry, looked up): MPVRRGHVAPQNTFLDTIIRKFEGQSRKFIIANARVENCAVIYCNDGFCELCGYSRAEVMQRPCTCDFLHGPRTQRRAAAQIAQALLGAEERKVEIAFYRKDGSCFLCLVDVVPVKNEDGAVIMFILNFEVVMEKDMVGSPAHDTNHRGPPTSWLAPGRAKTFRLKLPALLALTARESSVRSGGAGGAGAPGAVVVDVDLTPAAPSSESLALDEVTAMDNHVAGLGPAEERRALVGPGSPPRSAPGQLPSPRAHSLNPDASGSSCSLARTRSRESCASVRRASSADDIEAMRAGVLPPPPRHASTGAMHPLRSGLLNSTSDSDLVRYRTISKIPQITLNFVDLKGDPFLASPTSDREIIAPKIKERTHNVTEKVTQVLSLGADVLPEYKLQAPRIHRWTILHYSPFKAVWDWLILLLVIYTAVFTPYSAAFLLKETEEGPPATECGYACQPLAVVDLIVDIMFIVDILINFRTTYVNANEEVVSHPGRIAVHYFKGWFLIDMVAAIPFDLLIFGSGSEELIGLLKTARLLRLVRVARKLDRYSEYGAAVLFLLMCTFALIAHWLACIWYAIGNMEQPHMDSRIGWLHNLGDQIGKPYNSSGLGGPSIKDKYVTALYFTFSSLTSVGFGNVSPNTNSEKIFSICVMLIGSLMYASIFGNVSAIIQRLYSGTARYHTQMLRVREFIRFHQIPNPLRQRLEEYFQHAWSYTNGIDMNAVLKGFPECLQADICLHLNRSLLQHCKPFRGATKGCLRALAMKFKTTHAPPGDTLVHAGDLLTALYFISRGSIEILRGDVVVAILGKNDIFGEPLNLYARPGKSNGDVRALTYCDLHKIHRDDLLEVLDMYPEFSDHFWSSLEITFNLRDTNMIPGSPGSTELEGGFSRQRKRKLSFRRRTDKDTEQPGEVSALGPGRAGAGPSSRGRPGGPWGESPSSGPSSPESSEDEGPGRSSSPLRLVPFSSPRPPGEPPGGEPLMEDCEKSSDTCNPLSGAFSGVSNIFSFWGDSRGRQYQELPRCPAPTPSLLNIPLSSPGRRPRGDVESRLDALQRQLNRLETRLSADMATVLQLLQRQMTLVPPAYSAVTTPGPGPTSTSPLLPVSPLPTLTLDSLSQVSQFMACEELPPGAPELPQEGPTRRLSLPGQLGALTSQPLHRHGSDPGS

| Compound | hERG current change (%, negative = inhibition) at 10uM [%] |
| --- | --- |
| Cc1cc(OCc2cc(C(=O)N(Cc3nccn3C)C(C)C)no2)cc(C)c1Cl | -58.5 |
| O=C(CN1CCN(S(=O)(=O)c2ccc(Br)cc2)CC1)N/N=C/c1ccco1 | -56.9 |
| CN(C)CCOCCOc1ccc(Cl)c2ccccc12.O=C(O)C(=O)O | -44.5 |
| CSc1ccc(/C=C(\NC(=O)c2ccc(C)cc2)C(=O)Nc2cccc(C)c2)cc1 | 15.6 |
| COc1ccccc1N1CCN(CCOc2c(OC)cccc2OC)CC1.Cl | -34.6 |
| CCOc1ccc(C(=O)Nc2ccc(N3CCN(C)CC3)cc2)cc1 | -50.2 |
| CCCN(CC(=O)Nc1ccccc1OC)C(=O)c1ccc(S(=O)(=O)Nc2ccccc2)cc1 | -53.4 |
| COc1ccc2cc3cc(C(=O)NCCCN4CCOCC4)oc3nc2c1 | -5.55 |
| Cc1cc(OCc2cc(C(=O)NC3CCC3)no2)cc(C)c1Cl | 3.82 |
| Cc1[nH]n(-c2ccccc2)c(=O)c1C=Nc1cnc2ccccc2c1 | -8.67 |
| CCc1nc(C#N)c(N2CCOCC2)o1 | 2.54 |
| CC(C)Oc1ccc(C(=O)Nc2c3c(nn2-c2ccccc2)CS(=O)(=O)C3)cc1 | -65.9 |
| CC(C)Cn1nc(C(=O)NCc2ccccc2CN2CCCC2)c2ccccc2c1=O | -38.3 |
| CCOC(=O)C1C(=O)NC(N2CCN(c3ccccc3)CC2)=NC1c1ccco1 (stereo not shown) | -5.81 |
| Cc1nc(N2CCC(C(N)=O)CC2)c2nnn(Cc3ccccc3)c2n1 | 16.3 |
| CN(Cc1nccs1)C(=O)C1CCC(=O)N(CCc2ccc(Cl)cc2)C1 (stereo not shown) | -81.5 |
| COc1ccc(OC)c(CN2CCN(C(=O)Cc3ccccc3)CC2)c1.O=C(O)C(=O)O | -4.63 |
| OCC1(Cc2ccccc2)CCN(C2CCN(c3ccc(F)c(F)c3)CC2)CC1 | -112 |
| CCCCCNCc1ccc(Br)cc1.Cl | -33.3 |
| CN(CC(=O)N1CCc2[nH]c3ccc(F)cc3c2C1)CC1OCCO1 | 5.81 |
| CNCCCOc1ccc(C)cc1Br.O=C(O)C(=O)O | -10.9 |
| C[N+]1(CC(=O)NNc2c3ccccc3nc3ccccc23)CCOCC1.[Br-] | 3.64 |
| O=c1[nH]n(-c2ccc([N+](=O)[O-])cc2)c(=O)c2ccccc12 | 5.47 |
| CCN1CCN(C(=O)CN(c2ccc(F)cc2)S(=O)(=O)c2ccc(OC)c(OC)c2)CC1 | -66.8 |

| Compound | hERG current change (%, negative = inhibition) at 10uM [%] |
| --- | --- |
| O=C(NC1CCN(Cc2ccccc2)CC1)C1CCN(S(=O)(=O)c2cccc([N+](=O)[O-])c2)CC1 | -8.03 |
| COc1ccc(CCNC(=O)COC(=O)C2CCCCC2)cc1 | 7.11 |
| CCOC(=O)c1c(NC(=O)c2cccs2)sc2c1CCCC2 | 15.6 |
| C[C@H](N)c1nnc(SCC(=O)c2ccc(Cl)cc2)o1 | -6.79 |
| CCN1CCN(c2nnc(-c3ccc(C)cc3)c3ccccc23)CC1 | -66.5 |
| COc1cc2c(cc1NC(=O)C(C)OC(=O)C1CC(=O)N(Cc3ccco3)C1)oc1ccccc12 (stereo not shown) | -1.77 |
| Cc1cc(C)cc(OCC(=O)Nc2cc(C)on2)c1 | 15.9 |
| Clc1cccc(OCCCCN2CCCCC2)c1 | -36.6 |
| COc1ccccc1CCCNC(=O)C1CCC(=O)N(CCc2ccc(Cl)cc2)C1 (stereo not shown) | -60.5 |
| COc1ccc(C(=O)CC(=O)Nc2ccc([N+](=O)[O-])cc2)cc1 | -1.39 |
| O=C(Nc1ccc(CN2CCOCC2)cc1)c1ccc(-c2cccc([N+](=O)[O-])c2)o1 | -48.3 |
| CCOc1ccc2c(c1)ncn2Cc1ccccc1 | 8.33 |
| COc1cc(CNn2cn[nH]c2=S)cc(Br)c1OCc1ccccc1F | 6.75 |
| CC(=O)NC(NC(=S)Nc1ccc(N=Nc2ccccc2)cc1)C(Cl)(Cl)Cl (stereo not shown) | 19.6 |
| CCCCn1c(CN2CCN(C)CC2)nc2ccccc21 | -67.1 |
| COC(=O)C1(C)NC(c2ccc(Cl)cc2)C2C(=O)N(c3ccccc3)C(=O)C21 (stereo not shown) | -3.27 |
| O=C(NCc1ccccn1)c1cn(-c2ccccc2)nc1-c1ccc(Cl)cc1 | -1.67 |
| COC(=O)C1CCN(c2ccc([N+](=O)[O-])cc2)CC1 | -21.7 |
| Cc1cc(C)cc(OCC(=O)NNC(=O)CCN2C(=O)c3ccccc3C2=O)c1 | -14.8 |
| CC#CC[N+](C)(C)CCCCCCCCCC.[Br-] | -48.8 |
| COc1ccc(S(=O)(=O)Nc2cccc(F)c2C)cc1C(=O)N1CCOCC1 | 6.33 |
| CCc1ccc(CNCc2cccs2)cc1.Cl | -22.9 |
| CSc1ncccc1C(=O)NCc1ccccc1Cl | -7.25 |
| Cc1cc(C(=O)Nc2ccc3[nH]ccc3c2)no1 | 6.46 |

| Compound | hERG current change (%, negative = inhibition) at 10uM [%] |
| --- | --- |
| O=C(c1ccc([N+](=O)[O-])cc1)N1CCN(c2ncccn2)CC1 | -77.8 |
| CCS(=O)(=O)N1CCN(C(=O)c2cccc3ccccc23)CC1 | 12.8 |
| O=C(Nc1ccc(Cl)cc1F)c1cccc2ccccc12 | 12.2 |
| COc1ccccc1C(=O)Nc1ccnn1C1CCN(CCC(C)c2ccc(C)o2)CC1 (stereo not shown) | -80.8 |
| Cc1cccc(N2CCN(CC(O)COc3ccccc3Cl)CC2)c1 (stereo not shown) | -56 |
| Cc1ccc(S(=O)(=O)N(C)CC(=O)N2CCCc3ccccc32)cc1 | -16.1 |
| O=C(O)c1ccc(C(=O)O)c(C(=O)c2ccc(NC(=O)c3ccccc3)cc2)c1 | 8.99 |
| S=c1[nH]nc(Cc2sc(-c3ccccc3)nc2-c2ccccc2)o1 | 21.6 |
| CCN1CCN(c2nc(-c3ccncc3)nc3ccccc23)CC1 | -77.8 |
| O=C(NNC(=S)NC(=O)c1ccccc1[N+](=O)[O-])c1ccccc1[N+](=O)[O-] | 15.1 |
| CC(=O)Nc1ccc(/C=C(\C#N)C(=O)NC2CCCCC2)cc1 | 11.2 |
| CCCC[N+]12CCC(CC1)C(=C(c1ccccc1)c1ccccc1)C2.[Br-] | -72.4 |
| COc1cc(OC)c(C(=O)Nc2cccc(C(C)=O)c2)cc1OC | -9.08 |
| CC1CN(c2nn3c(=O)c4ccccc4nc3c3ccccc23)CC(C)O1 (stereo not shown) | -25.7 |
| CCCCCCSc1cc(C)nc2ncnn12 | -42.9 |
| COc1ccc(CNC(=O)CCN2C(=O)c3ccncc3C2=O)cc1OC | 13 |
| CCN1C(=O)C2C(C1=O)N1C(c3cccs3)C3C(=O)N(CC)C(=O)C3N1C2c1cccs1 (stereo not shown) | 15.7 |
| Cc1ccc(S(=O)(=O)N(C)C)cc1NC(=O)c1ccc(-n2cncn2)c([N+](=O)[O-])c1 | -38.8 |
| Cc1cc(C)cc(NC(=O)CSc2ncc(S(=O)(=O)c3ccccc3)c(=O)[nH]2)c1 | 13.6 |
| COC(=O)C1=C(C)N(Cc2ccccc2)C(=NCc2cc(OC)c(OC)c(OC)c2)N[C@H]1c1ccccc1 | -27.8 |
| COC(=O)C1=C(C)N(Cc2ccccc2)C(=NCc2cc(OC)c(OC)c(OC)c2)N[C@H]1c1cccc(F)c1 | -23 |
| CC(=O)Nc1ccc(CN2CCN(c3cccc(C(F)(F)F)c3)CC2)cc1 | -38 |
| Cc1ccc(NC(=S)N/N=C/c2ccc([N+](=O)[O-])s2)cc1 | -3.04 |
| Cc1cc(=O)oc2cc(Oc3ccc([N+](=O)[O-])cc3C(F)(F)F)ccc12 | -15 |

| Compound | hERG current change (%, negative = inhibition) at 10uM [%] |
| --- | --- |
| CN1CCCN(C(=O)c2cc(-c3ccc(Cl)c(Cl)c3Cl)nc3ccccc23)CC1.Cl | -69 |
| Cc1ccc(Cn2c(C(CO)Nc3nc(-c4ccc(Cl)c([N+](=O)[O-])c4)cs3)nc3ccccc32)cc1 (stereo not shown) | 7.56 |
| CC1(c2nnc(Cc3ccccc3)o2)CC(c2cccc(F)c2)=NO1 (stereo not shown) | -3.35 |
| COc1ccc2oc(C(=O)c3ccccc3)c(NC(=O)CN3CCN(C)CC3)c2c1 | -59.8 |
| COc1cc(C)c(CN2CCN(CC(=O)Nc3ccccc3C(=O)NC3CC3)CC2)cc1OC | -80.1 |
| CC(C)C(=O)Nc1cccc(NC(=O)c2cccc(F)c2)c1 | 5.16 |
| O=C(ONC1=NCCCCC1)c1ccc([N+](=O)[O-])cc1 | -5.87 |
| C=CCn1c(SCC(=O)Nc2ccc(F)cc2)nnc1-c1cnccn1 | -58.9 |
| O=C(c1ccccc1)c1ccc(C(=O)N2CCN(c3ccc(F)cc3)CC2)o1 | -78.4 |
| Cc1ccc(C(=O)N2CCN(CCNC(=O)C(=O)NCc3ccc(Cl)cc3)CC2)cc1 | -74 |
| COc1ccc(NC(=O)CSCC(=O)Nc2ccccc2N2CCCC2)cc1 | -7.76 |
| CC(=O)CC(C)(C)Nc1nc2cc([N+](=O)[O-])ccc2o1 | 0.0382 |
| CCN1CCN(Cc2ccc(NC(=O)c3ccc(C)c(NC(=O)N4CCNC4=O)c3)cc2C(F)(F)F)CC1.O=C(O)C(F)(F)F | 3.66 |
| CC1CN(C(=O)CCNC(=O)c2ccc(Br)cc2)CC(C)O1 (stereo not shown) | -4.12 |
| CCCCn1c(N)c(S(=O)(=O)c2ccc(C)cc2)c2nc3ccccc3nc21 | -0.298 |
| CC(C)NC(=O)C1CCN(C2CCN(CC3CC=CCC3)CC2)CC1 (stereo not shown) | -15 |
| CCn1nc(C)c(/C=N/NC(=O)c2nc3nc(C)cc(C)n3n2)c1C | 14.1 |
| FC(F)(F)c1cnc(N2CCN(C(=S)NCc3ccccc3)CC2)c(Cl)c1 | -11.3 |
| CCn1c(SCC(=O)Nc2ccc3c(c2)OCCO3)nnc1-c1ccccn1 | -16.1 |
| Cc1cccc(CN2CCC(CNC(=O)Cn3ncc4c([nH]c5ccccc54)c3=O)CC2)c1 | -23.1 |
| CN1CCc2c(sc(NC(=O)CS(=O)(=O)c3ccc(F)cc3)c2C(N)=O)C1.Cl | -58.8 |
| COC(=O)c1ccc(CSc2nnc(NC(C)C)s2)o1 | 29.8 |
